High-throughput results (PubChem BioAssay)
Sampled rows, rich in hits. Any-hit rate of the full collection: about 3.9%.
NSD2 inh: NSD2 histone methyltransferase inhibitors, primary screen, biochemical, AlphaScreen, single concentration, set 2. Histone-lysine N-methyltransferase NSD2 (Homo sapiens), O96028. NSD2 peptide methylation, 120 min. inhibition, % at 12.5 µM. 310,000 tested, 0.54% active. AID 743445, 2014; in the data active = inhibition above about 50%
CDK5 inh: inhibitors of human CDK5/p35 kinase, primary screen, biochemical, single concentration. Cyclin-dependent kinase 5 (Homo sapiens) + Cyclin-dependent kinase 5 activator 1 (Homo …. Recombinant CDK5/p35, ADP-Glo luminescence, 60 min. inhibition, % at 10 µM. 330,000 tested, 0.01% active;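 active = highest replicate inhibition of at least 50% and at least 75% of replicates reaching 50%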;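 also: plate controls were DMSO neutral control for no effect and GW8510 at 10 µM for full effect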
Target sequence (Q00535 whole entry, looked up): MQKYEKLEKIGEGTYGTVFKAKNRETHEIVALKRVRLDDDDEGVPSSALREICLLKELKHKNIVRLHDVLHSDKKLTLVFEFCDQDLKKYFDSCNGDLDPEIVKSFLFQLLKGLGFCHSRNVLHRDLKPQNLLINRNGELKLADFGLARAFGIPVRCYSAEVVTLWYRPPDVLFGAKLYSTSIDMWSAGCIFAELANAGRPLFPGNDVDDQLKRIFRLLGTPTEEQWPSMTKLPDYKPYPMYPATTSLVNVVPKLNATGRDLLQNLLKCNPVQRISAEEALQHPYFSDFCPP
Target sequence (Q15078 whole entry, looked up): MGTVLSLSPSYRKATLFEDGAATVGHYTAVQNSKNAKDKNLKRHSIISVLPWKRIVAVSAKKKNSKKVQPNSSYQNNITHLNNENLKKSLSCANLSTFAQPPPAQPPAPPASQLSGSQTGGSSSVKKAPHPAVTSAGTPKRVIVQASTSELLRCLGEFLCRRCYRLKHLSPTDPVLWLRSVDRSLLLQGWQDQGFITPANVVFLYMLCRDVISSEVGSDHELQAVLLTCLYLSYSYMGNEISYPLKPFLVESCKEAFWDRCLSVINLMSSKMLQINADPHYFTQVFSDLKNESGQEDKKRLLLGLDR
ALR H2O2 inh: inhibitors of human ALR sulfhydryl oxidase, primary screen, biochemical, H2O2 detection, HRP-luminol luminescence, single point; FAD-linked sulfhydryl oxidase ALR (Homo sapiens), P55789; purified ALR, DTT oxidation; inhibition, % (test concentration not listed); 290,000 tested, 3.8% active; AID 485317, 2010;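 active = mean replicate inhibition above about 79%, with every replicate also reaching it, limit read from the data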
Glyco luc inh: increase of ERlucT glycosylation luciferase signal, primary screen, N-linked glycosylation inhibitor project, D54 ERlucT cells, luminescence, set 2; D54 ERlucT glycosylation luciferase reporter, 24 h; percent of 100 nM tunicamycin response; reporter increase, % at 12.5 µM; 360,000 tested, 0.23% active; AID 588692, 2011;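 active = mean luciferase reporter signal, scaled so untreated is 0 and the glycosylation-blocking control 100, at or above a set limit in every replicate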;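 also: luciferase carries N-glycosylation sites so blocking glycosylation raises the light; 0% = median of neutral control wells and 100% = median of 100 nM tunicamycin wells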
Casp6 inh: human caspase-6 inhibitors, primary screen, biochemical, VEID-R110 fluorescence, single point, set 2 | purified caspase-6, Z-VEID-R110 cleavage fluorescence | inhibition, % at 12.5 µM | P55212 | 350,000 tested, 0.53% active;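 active = mean inhibition across replicates at least about 35%, with every replicate also reaching that limit, limit read from the data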;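 also: 0% = median of neutral control wells and 100% = no fluorescence left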
Mot1-301 SUMO: yeast Mot1-301 growth rescue at high temperature, primary screen, SUMOylation pathway inhibitor project, S. cerevisiae, ATP luminescence, 38.5C. S. cerevisiae Mot1-301 growth rescue; percent above DMSO median, 100 means doubled. growth rescue, % at 18.8 µM. 320,000 tested, 1% active;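 active = every valid replicate shows activation above 250% relative to neutral control wells; inactive = the rest, any valid replicate at or below 250%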;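 also: OY570 slx delta 5 strain wells were the positive control but not used for scaling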
Yeast Mot1 SUMO: growth restoration of Mot1-301 yeast on galactose, dose response, SUMO pathway inhibitor project, whole organism, S. cerevisiae, ATP luminescence, cherry-picked samples | shares compounds with Mot1-301 SUMO | S. cerevisiae Mot1-301 galactose growth, 24 h; -100 = growth of slx-deleted rescue strain | growth activity, percent, % at 42 µM | 2,300 tested, under 10 active;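 active = Signal drops as the depositor expects, and the fitted half-maximal dose is no more than ten times the top valid tested dose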;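 also: more negative values mean stronger growth rescue toward the control strain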
The depositor's hits bear a star; nt = no result shown; + = active, no number.

SMILES	NSD2 inh	CDK5 inh	ALR H2O2 inh	Glyco luc inh	Casp6 inh	Mot1-301 SUMO	Yeast Mot1 SUMO
O=C(CSc1nnc2ccccn12)NNC(=O)c1ccc(Cl)cc1	-3	1	2	-3	-1	599*	0
CCN(CC)C(=S)SCC(=O)c1ccccc1	-2	-1	29	-7	nt	-8	nt
CCCC(=O)Nc1ccc(Sc2ccc([N+](=O)[O-])cc2)cc1	1	1	-6	-6	nt	374*	0
O=c1[nH]cnc2sc3c(c12)CCC3	-2	1	-4	0	-2	626*	0
Cc1cc(N/N=C/c2cccc(Cl)c2)nc(-n2nc(C)cc2C)n1	-1	-1	-15	-1	2	-2	nt
CC1CCN(CCCCOc2cccc(C(C)C)c2)CC1	20	4	-3	-4	-12	408*	-1
O=C(O)CCC(=O)Nc1cccc(C(=O)Nc2cccc(Cl)c2)c1	3	1	1	0	nt	-2	nt
CCC(=O)c1c[nH]c(C(=O)NCCCn2ccnc2)c1	1	0	-11	1	nt	+	0
COCCNC(=O)C(=O)NCC1OCCN1C(=O)c1ccc(Cl)cc1 (configuration not stated)	nt	-1	nt	1	-3	525*	1
CN(C)CCOC(c1ccc(Cl)cc1)c1ccccn1 (configuration not stated)	nt	0	7	-1	3	974*	0
CCN1CCCC(NC(=O)c2scc3c2CCCC3)C1 (configuration not stated)	nt	0	-40	-7	2	659*	0
C=CC(=O)NCC1OCCc2ccccc21 (configuration not stated)	-1	-9	-18	1	5	-7	nt
COc1ccccc1N1C(=O)CC(Sc2nc(C)cc(C)n2)C1=O (configuration not stated)	-1	-2	0	2	-1	-17	nt
CCN(CC)S(=O)(=O)c1cccc(N=NC2=C(O)CCCC2=O)c1	2	0	-4	3	nt	4	nt
O=C(NCc1csc(-c2cccs2)n1)Nc1ccc(C(F)(F)F)cc1	-1	nt	0	2	-4	3	nt
CC(=O)NCc1c(Cl)cccc1-n1cccc1	2	-3	1	2	-2	785*	0
CCCNC(=O)N1C[C@H](O)COC[C@@H]2O[C@@H](CC(=O)N3CCN(C)CC3)CC[C@H]21	nt	nt	nt	nt	0	nt	nt
Cc1noc(C)c1S(=O)(=O)Nc1cccc2c1O[C@H](CN(C)S(=O)(=O)c1cccs1)[C@H](C)CN([C@@H](C)CO)C2=O	nt	nt	nt	nt	-2	nt	nt
COc1cc(S(=O)(=O)NC2CCCC2)c(OC)cc1C	1	-1	-4	1	2	435*	0
CNC[C@@H]1OCCCC[C@@H](C)Oc2ccc(NS(=O)(=O)c3cccs3)cc2C(=O)N([C@@H](C)CO)C[C@H]1C	nt	nt	nt	nt	-1	nt	nt
CC(=O)Nc1nn(C)c2nc3ccc(C)cc3cc12	2	1	-20	4	-1	479*	0
Cc1csc(=O)n1CC(=O)OCC(=O)Nc1cc([N+](=O)[O-])ccc1Cl	0	1	-4	2	3	485*	0
